Assay results published in PubChem BioAssay (NCI).
The panel holds about 79,000 compounds, 15% with a hit somewhere; the sample as a whole holds those more often. Activity calls are given as the source filed them. Cut-off read from the data, not from the text of the source: active = growth inhibition above about 70%; inactive = the rest.

How the values were obtained:
[1] = NCI Yeast Anticancer Drug Screen. Data for the rad50 strain (AID 155);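 note: 0% = growth of vehicle-only cultures of the same strain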; conditions: S. cerevisiae rad50 strain growth inhibition, active compounds read high
In short: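 Inhibition values express reduced yeast growth in compound-treated cultures relative to vehicle-treated controls.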

[2] = NCI Yeast Anticancer Drug Screen. Data for the mec2-1 strain (AID 157); conditions: S. cerevisiae mec2-1 strain, active compounds read high
In short: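 Mutant yeast (mec2-1) grown with compound; growth inhibition relative to vehicle control reported.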

[3] = NCI Yeast Anticancer Drug Screen. Data for the sgs1 mgt1 strain (AID 161);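 note: 0% = growth of cultures given vehicle only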; conditions: S. cerevisiae sgs1 mgt1 strain, active compounds read high
In short: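 This yeast growth screen uses a strain with defined DNA-repair lesions; compound-treated growth is compared with vehicle-treated growth.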

[4] = NCI Yeast Anticancer Drug Screen. Data for the cln2 rad14 strain (AID 165);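 note: 0% = growth equal to vehicle treated cultures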; conditions: S. cerevisiae cln2 rad14 strain, active compounds read high
In short: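 Readout is yeast growth inhibition versus vehicle-treated controls, using a strain with cln2 and rad14 alterations exposed to compound.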

[5] = NCI Yeast Anticancer Drug Screen. Data for the bub3 strain (AID 167); conditions: S. cerevisiae bub3 mutant strain, active compounds read high
In short: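 Steps: expose the mutant yeast strain to compound; grow alongside vehicle-treated cultures; measure growth; express inhibition against the vehicle cultures.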

[6] = NCI Yeast Anticancer Drug Screen. Data for the wt2 strain (AID 169);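 note: 0% = growth of vehicle-treated yeast cultures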; conditions: S. cerevisiae wt2 strain growth inhibition, active compounds read high
In short: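 Against vehicle-treated controls, the growth of yeast exposed to each compound was compared, and the inhibition was recorded.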

[7] = NCI Yeast Anticancer Drug Screen. Data for the mlh1 rad18 strain (AID 175); conditions: S. cerevisiae mlh1 rad18 strain growth inhibition, active compounds read high
In short: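 Genetically defined yeast (DNA repair-deficient) exposed to compounds; growth inhibition determined relative to vehicle.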

[8] = at 5.0 µM (retest, dose inferred, filed as 0.5)
[9] = at 50.0 µM (retest, dose inferred, filed as 5.0)

Measured: growth inhibition

O=c1oc2ccccc2c(O)c1C1c2c(c3ccccc3oc2=O)Oc2c1c(=O)oc1ccccc21
active: [1]; [9] 96% | [1]; at 50.0 µM 85% | [2]; [9] 97% | [2]; at 50.0 µM 91.2% | [3]; [9] 97% | [3]; at 50.0 µM 88.5% | [4]; [9] 97% | [4]; at 50.0 µM 87.3% | [5]; [9] 97% | [5]; at 50.0 µM 84.9%
inactive: [1]; [8] 9% | [2]; [8] 2% | [3]; [8] 2% | [4]; [8] 12% | [5]; [8] 9%

CNC(Cc1ccccc1)c1ccc(OC)c(OC)c1 (centres undefined)
inactive: [1]; [8] 69% | [1]; at 50.0 µM -2.25% | [2]; at 50.0 µM 4.05% | [3]; [8] -31% | [3]; [9] 14% | [3]; at 50.0 µM 18.7% | [4]; [8] 18% | [4]; [9] 13% | [4]; at 50.0 µM -15.6% | [5]; [8] 21% | [5]; [9] 28% | [5]; at 50.0 µM 14.3% | [6]; at 1.2 µM -20% | [6]; at 3.7 µM -14% | [6]; at 11.0 µM -26% | [6]; at 33.0 µM -13% | [6]; at 100.0 µM -25% | [7]; [8] 57% | [7]; at 50.0 µM 7.3%
active: [1]; [9] 95% | [2]; [8] 79% | [2]; [9] 97% | [7]; [9] 98%

CC(C)(Br)C(=O)C(Br)Br
active: [1]; [8] 97% | [1]; [9] 99% | [1]; at 50.0 µM 86.3% | [2]; [8] 100% | [2]; [9] 99% | [2]; at 50.0 µM 89% | [3]; [8] 98% | [3]; [9] 99% | [3]; at 50.0 µM 89.7% | [4]; [8] 95% | [4]; [9] 99% | [4]; at 50.0 µM 88.8% | [5]; [8] 100% | [5]; [9] 99% | [5]; at 50.0 µM 88.7% | [7]; [8] 98% | [7]; [9] 98%

O=c1ssc(Cl)c1Cl
active: [1]; [8] 97% | [1]; [9] 98% | [1]; at 50.0 µM 86.5% | [2]; [8] 96% | [2]; [9] 100% | [2]; at 50.0 µM 89.2% | [3]; [8] 100% | [3]; [9] 100% | [3]; at 50.0 µM 89.7% | [4]; [8] 93% | [4]; [9] 98% | [4]; at 50.0 µM 89.1% | [5]; [8] 99% | [5]; [9] 100% | [5]; at 50.0 µM 87.6% | [7]; [8] 97% | [7]; [9] 98%

N#Cc1ccc([Se]c2ccccc2)cc1
active: [1]; [8] 91% | [1]; [9] 96% | [1]; at 50.0 µM 73.9% | [2]; [8] 95% | [2]; [9] 96% | [3]; at 50.0 µM 72.3% | [4]; [9] 73% | [5]; [9] 84% | [5]; at 50.0 µM 77.9% | [7]; [8] 89% | [7]; [9] 97%
inactive: [2]; at 50.0 µM 54.1% | [3]; [8] -1% | [3]; [9] 67% | [4]; [8] 33% | [4]; at 50.0 µM 57% | [5]; [8] 40% | [6]; at 1.2 µM 10% | [6]; at 3.7 µM 13% | [6]; at 11.0 µM 6% | [6]; at 33.0 µM 28% | [6]; at 100.0 µM 63% | [7]; at 50.0 µM 56%

ClC1=C(Cl)C(Cl)(Cl)SS1
active: [1]; [8] 100% | [1]; [9] 99% | [1]; at 50.0 µM 88.7% | [2]; [8] 100% | [2]; [9] 99% | [2]; at 50.0 µM 91.5% | [3]; [8] 100% | [3]; [9] 99% | [3]; at 50.0 µM 92.1% | [4]; [8] 100% | [4]; [9] 99% | [4]; at 50.0 µM 91.5% | [5]; [8] 100% | [5]; [9] 99% | [5]; at 50.0 µM 89.3% | [7]; [8] 99% | [7]; [9] 99%

Br[C](Br)(Br)[Hg][c]1ccccc1
active: [1]; [8] 99% | [1]; [9] 98% | [1]; at 50.0 µM 87.3% | [2]; [8] 100% | [2]; [9] 99% | [2]; at 50.0 µM 89.8% | [3]; [8] 100% | [3]; [9] 99% | [3]; at 50.0 µM 90% | [4]; [8] 99% | [4]; [9] 98% | [4]; at 50.0 µM 89.3% | [5]; [8] 100% | [5]; [9] 99% | [5]; at 50.0 µM 89.1% | [7]; [8] 99% | [7]; [9] 98%
